Screening results (PubChem)
Many of the other results were omitted from the sample, so hits are more common in it than they were.
HT1080 IDH1KD tx: kills HT-1080 cells with IDH1 knockdown; HT-1080 IDH1 knockdown viability, ATP luminescence, 48 h; Potency, µM (highest dose often 46.1 µM), inactives show at the highest dose activity, negative = toxicity, usual class: cytotoxic; 360,000 tested, 2% active; AID 686971;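 note: potency is the fitted concentration of half-maximal effect; 0% = DMSO wells and -100% = cell-free medium wells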
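In this qHTS, HT-1080 cells depleted of IDH1 are exposed for 48 h at 37 °C to compound titrations. Toxicity is scored from CellTiter-Glo luminescence, with DMSO as full viability and medium alone as none.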
ALOX12 inh: inhibitors of human 12S-lipoxygenase ALOX12; Potency, µM (series often up to 108 µM), without a hit: at the top dose activity change, negative = inhibition, most hits filed as inhibitors; 580,000 tested, 1.1% active; purified 12hLO, xylenol orange hydroperoxide absorbance; P18054; note: potency is the fitted concentration of half-maximal effect
Target sequence (P18054 whole entry, looked up): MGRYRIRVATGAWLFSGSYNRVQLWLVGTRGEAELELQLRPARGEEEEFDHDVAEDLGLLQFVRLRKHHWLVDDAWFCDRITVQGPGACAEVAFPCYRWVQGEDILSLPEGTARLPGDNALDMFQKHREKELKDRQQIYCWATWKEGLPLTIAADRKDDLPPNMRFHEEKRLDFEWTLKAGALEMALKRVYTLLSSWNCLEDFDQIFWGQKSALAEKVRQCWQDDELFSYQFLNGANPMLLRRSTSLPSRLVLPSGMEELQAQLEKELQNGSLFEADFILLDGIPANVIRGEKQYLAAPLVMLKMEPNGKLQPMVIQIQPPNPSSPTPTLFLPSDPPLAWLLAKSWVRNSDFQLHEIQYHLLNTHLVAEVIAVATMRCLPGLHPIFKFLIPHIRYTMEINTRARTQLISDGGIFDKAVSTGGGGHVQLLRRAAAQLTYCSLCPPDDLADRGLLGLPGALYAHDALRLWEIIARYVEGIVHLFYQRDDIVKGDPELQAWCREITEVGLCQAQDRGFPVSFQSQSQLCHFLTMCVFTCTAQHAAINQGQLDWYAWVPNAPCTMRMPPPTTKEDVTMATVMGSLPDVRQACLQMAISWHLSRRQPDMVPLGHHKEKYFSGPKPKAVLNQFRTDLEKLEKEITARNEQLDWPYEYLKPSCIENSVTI
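Purified human 12hLO at 150 nM in 25 mM Hepes, 0.01% Triton X-100, pH 7.0, preincubated 15 min at room temperature with compound. Reaction started with 40 uM arachidonic acid, 30 min at room temperature. Hydroperoxide measured by Fe-xylenol orange, 573/405 nm absorbance ratio.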
IL1B secr inh: blocks inflammasome-driven IL-1 beta release; 360,000 tested, 4.7% active; AID 743279; THP-1 LPS/ATP IL-1B secretion, AlphaLISA, 16 h; active compounds read low; activity change, % at 57.5 µM; in the data active = activity change below about -50%; inconclusive = mostly about -30% to -49%
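Secreted IL-1B measured by AlphaLISA bead assay after 16 h compound exposure of THP-1 cells; compounds (final up to 57.5 uM) added 1 h before LPS (250 ng/mL) and ATP (1.25 mM) stimulation; lower signal means less secretion.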
DT40 TDP1 CPT: DT40-hTDP1 cell growth loss with CPT; 420,000 tested, 12% active; Potency, µM (top dose mostly 46.2 µM), inactives show top-dose activity change, negative = growth inhibition, most hits filed as inhibitors; chicken DT40 Tdp1-/-;hTDP1 cells + 20 nM CPT, ATP luminescence, 48 h; AID 686979; note: potency is the fitted concentration of half-maximal effect; nearly all actives have a fitted effect of over 55% in size
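Cell growth measured by CellTiter-Glo luminescence after a minimum 48 h, 37 C compound exposure with 20 nM CPT in Tdp1-knockout DT40 cells stably expressing hTDP1, seeded 400/well; qHTS titration format.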
TDP1 cell noCPT: qHTS for Inhibitors of human tyrosyl-DNA phosphodiesterase 1 (TDP1): qHTS in cells in absence of CPT; DT40 Tdp1-/- hTDP1 cells, no CPT, ATP luminescence, 48 h; Potency, µM (highest dose often 46.2 µM), inactives show at the highest dose activity change, negative = growth inhibition, most hits filed as inhibitors; 420,000 tested, 15% active; note: potency is the fitted concentration of half-maximal effect; nearly all actives have a fitted effect of over 55% in size
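Chicken DT40 Tdp1-/- cells complemented with human TDP1, screened without camptothecin (DMSO vehicle only), 400 cells/well. Compounds pin-transferred, cells incubated at 37 °C for at least 48 hr. Growth read as ATP-dependent luminescence (CellTiter-Glo, 30 min at RT).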
HT1080-NT tox: kills 2HG-producing HT-1080-NT fibrosarcoma cells; HT-1080-NT fibrosarcoma viability, CellTiter-Glo ATP luminescence, 48 h; Potency, µM (series often up to 46.1 µM), for the others: at the top dose activity, negative = less viability, usual class: cytotoxic; 360,000 tested, 1.6% active;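 note: NT is the 2HG producing partner of a matched IDH1 knockdown line; potency is the fitted concentration of half-maximal effect; 0% = DMSO-treated cells and -100% = media-only wells without cells; nearly all actives have a fitted effect of over 55% in size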
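Viability of the 2HG-overproducing fibrosarcoma line after 48 hours of compound exposure at 37 degrees C was determined by luminescence with CellTiter-Glo, and concentration-effect curves were then fitted and categorized.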
The depositor's hits bear a star; ? = inconclusive; / = not tested or not shown. Unless noted, calls come from the whole dose curve; as a rule, active = well fitted curve in the direction sought with a large enough effect; inconclusive = small, poorly fitted or top-dose-only effect, or another doubt; inactive = no such curve, though single readings can be large; an effect the other way counts as inactive or inconclusive. Unless noted, % is set by controls: 0 for no effect and ±100 for the full control effect.

SMILES	HT1080 IDH1KD tx	ALOX12 inh	IL1B secr inh	DT40 TDP1 CPT	TDP1 cell noCPT	HT1080-NT tox
C#CCN(C[C@@H]1[C@@H](OC(=O)NCc2ccc(OC)c(OC)c2)[C@@H](OC(=O)NCc2ccc(OC)c(OC)c2)Cn2c(=O)ccc(=O)n21)S(=O)(=O)c1ccc(C)cc1	21µM*	79%	-106*	16µM*	15µM*	9.2µM*
C=CCNc1nc(N2CCCCC2)c(C#N)c2c1CN(Cc1ccccc1)CC2	?	-10%	-6	23µM*	23µM*	?
Oc1c(C(c2ccccc2)N2CCc3ccccc3C2)sc2ncnn12 (centres undefined)	-1%	-12%	10	?	?	8%
Cc1ccc(NC(=O)Cc2ccc(-c3ccccc3)cc2)nc1	-9%	4%	-60*	?	-27%	?
CCCC(=O)NC(=S)Nc1ccc(S(=O)(=O)N2CCc3ccccc32)cc1	-25%	0%	-23	?	21µM*	-30%
CNCC[C@@H](Oc1ccccc1C)c1ccccc1	?	?	?	?	24µM*	?
COc1ccc(CNC(=O)C2CCCN(S(=O)(=O)c3ccc(F)cc3)C2)cc1 (centres undefined)	4%	343%	7	?	?	4%
Cc1ccc(-c2noc(CCn3c(=O)[nH]c4cc5c(cc4c3=O)OCO5)n2)cc1	/	-6%	/	/	/	/
COc1ccc(N2CSC3=C(C#N)C(c4cc(OC)ccc4OC)CC(=O)N3C2)c(OC)c1 (centres undefined)	1%	/	52	?	?	0%
O=C(COc1ncnc2ccccc12)N(Cc1ccccc1)Cc1ccccc1	/	-25%	/	/	/	/
CC(=O)OC1CC2C(C)(C)C(O)CC[C@@]2(C)C2CC[C@@]3(C)C(c4ccoc4)OC(=O)C4OC43[C@]12C (some centres undefined)	/	/	/	?	21µM*	/
CCC(=O)NC(c1ccc([N+](=O)[O-])cc1)c1c(O)ccc2ccccc12 (centres undefined)	?	-15%	?	20µM*	?	?
Cc1ccc(C(C)(C)C)cc1S(=O)(=O)Nc1cccc(C(=O)N2CCN(c3ccccn3)CC2)c1	-30%	-15%	-9	29µM*	16µM*	-23%
Cc1nn(CC(=O)N2CCN(c3ccccc3F)CC2)c(=O)c2nc(C(C)C)sc12	/	13%	/	/	/	/
CC(=O)NC(NC(C)=O)C(=O)c1ccccc1	/	11%	/	/	/	/
CO/N=C(\Cn1ncc(N2CCCC2)c(Cl)c1=O)c1ccc(Cl)cc1	-2%	-8%	-13	29µM*	23µM*	-14%
CCOCCn1c(=O)[nH]c2cc(C(=O)NCc3cc(=O)[nH]c(C)n3)ccc21	/	20%	/	/	/	/
Cc1cccc(C)c1OCC(=O)N(Cc1ccc(N(C)C)cc1)C1CCS(=O)(=O)C1 (centres undefined)	-8%	306%	0	-29%	-25%	2%
Cc1ccc(NC(=O)CCCn2c(=O)c3cccn3c3ccccc32)cc1C	/	-13%	/	16µM*	12µM*	/
OCCOc1ccc(CN(CCN2CCCCC2)CC2CCCN(C3CCCC3)C2)cc1 (centres undefined)	/	5%	/	/	/	/
Cc1ccc(-n2ncc3c(Nc4cccc(Cl)c4)ncnc32)c(C)c1	/	-23%	/	?	?	/
Cc1cc(C)cc(NS(=O)(=O)c2ccc(NC(=S)NC(=O)c3cccs3)cc2)c1	?	?	?	21µM*	18µM*	?
CC(=O)N1CCN(c2nc3c(s2)CC(C(=O)Nc2cc(F)cc(F)c2)CC3)CC1 (centres undefined)	/	7%	/	/	/	/
Cc1ccc(C)c(N2CCN(CCCNc3ncnc4onc(-c5ccc(Cl)cc5)c34)CC2)c1	/	5%	/	?	16µM*	/
